In the supplement of paper PMC3334620:
In all, about 33,000 sequences were measured (“E-score (-0.5 to 0.5)”: median about -0.0014, highest 2% from about 0.25 on). The list comes from a sample in which the highest values are over-represented; it also holds similar and randomly drawn sequences.

These sequences were tested against T1, Cad1 (UniProt P24813) (assay: PBM E-score (8-mer binding enrichment) (E-score (-0.5 to 0.5)); higher = stronger / more preferred TF binding). Conditions: protein concentration: 100 nM; construct: GST-full length.
T1 sequence: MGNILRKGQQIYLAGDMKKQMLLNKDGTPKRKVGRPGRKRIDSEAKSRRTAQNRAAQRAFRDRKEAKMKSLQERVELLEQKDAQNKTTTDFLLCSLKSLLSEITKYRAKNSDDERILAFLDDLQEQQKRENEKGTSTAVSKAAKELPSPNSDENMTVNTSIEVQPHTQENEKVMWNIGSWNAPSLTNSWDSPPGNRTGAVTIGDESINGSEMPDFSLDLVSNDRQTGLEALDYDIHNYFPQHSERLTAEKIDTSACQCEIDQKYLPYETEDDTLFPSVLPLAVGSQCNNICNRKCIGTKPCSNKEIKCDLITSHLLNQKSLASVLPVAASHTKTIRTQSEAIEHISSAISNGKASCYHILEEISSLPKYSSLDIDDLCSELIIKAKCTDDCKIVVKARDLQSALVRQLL
Procedure: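 Universal 'all 10-mer' protein binding microarrays (Agilent AMADID 015681) probed with GST-tagged S. cerevisiae TFs (full-length or DBD) made by in vitro transcription/translation (PURExpress), about 100-200 nM. Bound TF was detected with fluorescent anti-GST. Each ungapped 8-mer (which stands for itself and its reverse complement) is scored by the PBM enrichment score (E-score), a modified Wilcoxon-Mann-Whitney statistic from -0.5 to +0.5, computed with the Universal PBM Analysis Suite. Scale: above 0.35 generally sequence-specific binding.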

Sequence | PBM E-score
AGTTTGGC | 0.109
AATAATTA | 0.336
CAAGCGCC | -0.119
ATTCAATG | 0.114
CTTAAGGA | 0.0352
ATCCAGGG | -0.173
CCGAAATA | 0.253
CACCGCCC | -0.0109
ATGATATA | -0.027
GACTAATA | 0.372
TCTTACAA | 0.0371
AAATTACG | -0.00187
CGCATTCC | -0.216
CTTTCAGA | 0.0705
ACTGTAAT | 0.111
AAACCGCG | 0.271
CAATACCG | -0.0276
ACGCTGAC | 0.3
AACGAAAG | 0.0872
ATCCCAAT | -0.122
ACGCGCGG | 0.136
AATAAATC | -0.0137
GCTATATA | 0.149
AGTCCTAC | -0.0257
CGCTCCAA | 0.0125

Sequence | PBM E-score
GATTAGTA | 0.31
CTATATAC | 0.27
ATGTCTGA | 0.129
AATAGGGT | 0.0291
ATTATCAG | -0.0126
ATAAGCGG | 0.0934
CTTATTAC | 0.218
GGTAATCA | 0.203
CCGATGGC | -0.118
ACTAACAC | 0.184
ATATTAAG | 0.115
AGACATAA | 0.0308
TTCGCGAA | 0.343
AGCGCGCA | 0.355
GACGAAAA | 0.297
GGCTTCAA | -0.139
CTCGATTC | 0.0642
AATTACAT | 0.354
GACCACGA | 0.0423
ACGGACCT | -0.0269
ACCGATGG | -0.143
AAGGGGCT | 0.0431
ACTTATAA | 0.279
GAACTTCA | 0.066
AACGGATA | 0.252

Sequence | PBM E-score
AAAGAACA | 0.0562
ACTAAAAA | 0.107
CATATTCG | 0.129
AAATAAAT | 0.314
GTATATAA | 0.182
AAAAGTGT | -0.074
CACGAACA | 0.249
GTTAGCAA | 0.0595
ATCGTTCA | 0.0567
GCACAAAA | 0.18
CCTCAACA | 0.0958
AATAATAG | 0.077
GCGGGATA | 0.0173
AGGACCCA | -0.22
CAGTAAGA | 0.194
ACGTAAGA | 0.199
ATAAAACA | 0.0107
TCAGAAAA | -0.145
TCCGGGCA | 0.00134
ATAGGCGC | 0.0733
CTAATTTA | 0.199
TATTTCAA | 0.309
AGAATTAG | 0.00824
AATTTTCC | 0.26
TCATTCAA | 0.13

Sequence | PBM E-score
GGCGCGCA | 0.195
AAATATTG | 0.249
GTCATGAA | 0.0483
ACTAACAG | 0.193
CTCGCGGA | -0.155
TAATAACA | 0.15
CAATATAG | 0.101
CATAAATA | 0.171
TTGACCAA | 0.0548
TCTTATAA | 0.0694
GATTAACA | 0.163
CAATGATA | 0.0335
AAAATATC | 0.198
ACCTAATC | 0.259
CGCTGACA | 0.297
TATTGCAA | 0.19
TACCACTA | -0.0282
ACTAGTTG | -0.0546
AAAGATAG | 0.00786
ACATATTG | 0.0269
CTAGATAG | 0.0131
ATATAAGA | 0.22
CGTAAACA | 0.256
CTTATTTA | -0.00667
ATGACTAA | 0.377

Sequence | PBM E-score
CAGGGCTC | -0.158
CCGCTGTC | 0.00182
CCATTGTC | 0.00119
CAGAGACG | 0.0945
TCCTCAAA | -0.166
AGAAGAAT | -0.0672
GTCTAAGA | 0.151
TAATATTA | 0.424
ATATAATA | 0.261
AACGGATC | 0.217
AAACGTTG | -0.0452
GTCGGATA | 0.0779
ACACAAAA | 0.0974
CCATGCAG | -0.0439
GCGCCCAA | 0.143
TGCGTGAA | 0.0712
ATAGCTAA | 0.0748
TCATATGA | 0.321
CGATCGCA | 0.169
GATCCTAC | 0.00192
AGCGAACA | 0.195
GACAGATA | 0.0715
ACTAACAT | 0.255
CGAGGCAG | 0.0833
ATGATTGA | 0.0737

Sequence | PBM E-score
CTGAGGGA | -0.0379
ACCCAAGT | -0.0625
ATCATTGG | -0.0561
GAGTGGGC | -0.294
CCAATTGG | 0.263
GATATTAA | 0.187
GGCGTCCC | -0.213
AGTGATGC | -0.0338
TAAAAATA | 0.277
TGACCACA | -0.0368
ACAGAAAA | 0.281
ACTTCACT | -0.00075
CTGACCAA | 0.276
CCCCGCCC | 0.114
CAATCGCA | 0.00664
AAGCTCGA | 0.263
ACTAATGC | 0.275
AGAATTCT | 0.278
GTTGTACA | 0.286
CACGTCTG | 0.134
GCCGCGGC | 0.347
ATGCCCGA | -0.0531
AACGCGCA | 0.189
ATGACGAA | 0.145
AAAATTAA | 0.209

Sequence | PBM E-score
CAGTAATA | 0.249
AAATAAAA | -0.0112
ACTCCCGA | 0.0151
AAAAGTAT | 0.0548
TGTGGCAA | 0.0896
AATAATAC | 0.205
AATATCCT | -0.0122
AGCAGATA | -0.0464
ACGCGTAA | 0.176
CAAAATTA | 0.187
CCTTATCG | 0.0678
CATTTCGC | -0.15
ATTCCCTG | 0.117
CTTGCTAA | -0.13
GCCGCGGA | -0.00234
ATCGATTG | 0.299
GGATGCAC | -0.0779
CACAAATC | 0.126
GGCAACCC | -0.174
AATTAGTC | 0.346
ACGGATCC | -0.0362
AATCGCGT | 0.107
ACGCTGAT | 0.166
GATTGACC | -0.149
